The values that follow come from PubChem BioAssay (EPA / NIEHS).

A short description of assay [1]: CCTE_Shafer_MEA_dev_bursting_electrodes_number: CCTE's Neural Network Formation Assay for Number of Bursting Electrodes, Shafer Lab (AID 2284043; active means hit-call score of the fitted dose curve at least 0.9, where 1 is the maximum). The essentials: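 Rat cortical primary neurons, 48-well MEA, 16 electrodes/well; dosing DIV 0–12, re-dosed with full media change DIV 5, 9. Recordings DIV 5/7/9/12, AxIS adaptive spike detector; bursting electrode = ≥1 burst/2 min. AUC across days; loss of signal vs DMSO.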

Assay [2] can be described thus: CCTE_Shafer_MEA_dev_per_burst_interspike_interval: CCTE's Neural Network Formation Assay for Burst Interspike Interval, Shafer Lab (AID 2284044).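 Further: mean spike spacing inside bursts as AUC over recordings on days 5 7 9 12.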 The essentials: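 Primary rat cortical neurons on 48-well MEA plates, exposed from day 0 through day 12, treatment renewed at DIV 5 and 9. Within-burst interspike interval recorded days 5, 7, 9, 12, well-averaged, summarised as AUC; negative fit versus DMSO.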

A short description of assay [3]: CCTE_Shafer_MEA_dev_burst_duration_mean: CCTE's Neural Network Formation Assay for Mean Burst Duration, Shafer Lab (AID 2284045).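 On AC50: curve fitted for loss meaning shorter burst duration than DMSO.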 A digest of the protocol:
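Rat cortical cultures, 1.5 x 10^5 cells/well with laminin drop; continuous dosing days 0–12, media plus treatment refreshed DIV 5, 9. AxIS adaptive spike detection; mean single-electrode burst duration, AUC over four recordings, negative direction vs DMSO.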

Assay [4] in a line: CCTE_Shafer_MEA_dev_interburst_interval_mean: CCTE's Neural Network Formation Assay for Mean Interburst Interval, Shafer Lab (AID 2284046).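 Further: curve fitted for decrease in interburst interval relative to DMSO.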 The essentials: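 Developing rat cortical networks on 48-well MEAs receive compound from the day of plating. Burst intervals from each active electrode are averaged per well, and AUC over the recording days is fitted in the negative direction against DMSO.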

The nature of assay [5]: CCTE_Shafer_MEA_dev_inter_network_spike_interval_mean: CCTE's Neural Network Formation Assay for Mean Inter-network Spike Interval, Shafer Lab (AID 2284047). The essentials: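 Rat cortical cultures, 1.5 x 10^5 cells/well on 48-well MEA plates; continuous exposure days 0–12, medium and compound refreshed DIV 5, 9. Mean time between consecutive network-spike peaks; AUC across DIV 5/7/9/12; DMSO baseline, negative fitting direction.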

A short description of assay [6]: CCTE_Shafer_MEA_dev_network_spike_number: CCTE's Neural Network Formation Assay for Number of Network Spikes, Shafer Lab (AID 2284048).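 Further: synchronized bursts across electrodes counted on days 5 7 9 12 and integrated as AUC.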 The essentials: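 Rat cortical primary cultures on 48-well MEA (16 electrodes/well); continuous exposure DIV 0–12, full medium and treatment exchange DIV 5, 9. Readout: network spike count, AxIS adaptive detection, recordings DIV 5/7/9/12 collapsed to AUC; loss-of-signal fit, DMSO baseline.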

Assay [7] can be described thus: CCTE_Shafer_MEA_dev_network_spike_peak: CCTE's Neural Network Formation Assay for Mean Number of Electrodes in Network Spike, Shafer Lab (AID 2284049).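 On AC50: fitted for loss of signal meaning fewer electrodes in network spikes than DMSO.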 A digest of the protocol:
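Network-spike peak electrode count from recordings on days 5, 7, 9 and 12 was combined as trapezoidal area under the curve. Rat cortical cultures were treated continuously from plating, with compound renewed at each feed (DIV 5, 9); fits versus DMSO.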

Assay [8] can be described thus: CCTE_Shafer_MEA_dev_spike_duration_mean: CCTE's Neural Network Formation Assay for Mean Spike Duration, Shafer Lab (AID 2284051).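 On AC50: potency for a decrease in mean network spike duration versus DMSO.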 A digest of the protocol: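 Readout is the average length of network spikes, clustered firing across electrodes, summed over DIV 5, 7, 9 and 12 as area under the curve. Neurons from rat cortex developed networks on MEA plates under continuous 12-day exposure.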

Assay [9] can be described thus: CCTE_Shafer_MEA_dev_network_spike_duration_std: CCTE's Neural Network Formation Assay for Standard Deviation of Network Spike Duration, Shafer Lab (AID 2284052).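 Further: hits are decreases in network spike duration SD versus DMSO vehicle.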 A digest of the protocol:
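Read-out is the trapezoidal area-under-the-curve across recordings made on days 5, 7, 9 and 12, fitted in the negative direction against DMSO baseline. Neurons were primary rat cortical cells treated from day 0, with treatment renewed at each feed.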

The nature of assay [10]: CCTE_Shafer_MEA_dev_per_network_spike_spike_number_mean: CCTE's Neural Network Formation Assay for Mean Number of Spikes in a Network Spike, Shafer Lab (AID 2284053).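 On AC50: fitted as decrease in spikes per network spike relative to DMSO.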 The essentials:
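Continuous twelve-day exposure of developing rat cortical networks grown over 16 microelectrodes per well; spontaneous firing is captured at four time points, and the per-network-spike spike number is integrated over development by trapezoidal AUC.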

Assay [11] is described as follows: CCTE_Shafer_MEA_dev_per_network_spike_spike_percent: CCTE's Neural Network Formation Assay for Percent of Spikes in a Network Spike, Shafer Lab (AID 2284054). The essentials: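 Read-out: percent of spikes falling in a 0.05 s window at network-spike peak, from spontaneous MEA recordings on days 5, 7, 9 and 12; trapezoidal AUC; loss of signal versus DMSO. Rat cortical cultures, compound present throughout.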

The nature of assay [12]: CCTE_Shafer_MEA_dev_LDH: CCTE's Lactate Dehydrogenase Assay for Cytotoxicity in the Neural Network Formation Assay, Shafer Lab (AID 2284068; active means hit-call score of the fitted dose curve at least 0.9, where 1 is the maximum;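 further: exposure for twelve days from plating with re-dosing on DIV 5 and 9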). The essentials:
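Cytotoxicity companion to network-formation recordings: rat cortical neurons received compound over 12 days of development, re-dosed at DIV 5 and 9 feeds. Viability was inferred from LDH enzyme activity relative to DMSO.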

Assay [13] in a line: CCTE_Shafer_MEA_dev_mutual_information_norm: CCTE's Neural Network Formation Assay for Mutual Information Normalization, Shafer Lab (AID 2284091). The essentials: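 Neurons from rat cortex were seeded at 1.5 x 10^5 cells/well onto PEI-coated MEAs in a laminin drop, then exposed to compound from day 0 for twelve days. Network recordings on four days gave mutual information, summarised by AUC relative to DMSO.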

Assay [14] in a line: CCTE_Shafer_MEA_dev_correlation_coefficient_mean: CCTE's Neural Network Formation Assay for Mean Correlation Coefficient, Shafer Lab (AID 2284093).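 On AC50: well mean pairwise spike train correlation integrated as AUC over recording days 5 to 12; potency fitted for loss of correlation relative to DMSO vehicle wells.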 A digest of the protocol: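 Read-out: well-mean correlation coefficient of spike trains between electrode pairs, collapsed over four recording days as trapezoidal area-under-the-curve. Developing rat cortical neuron networks grown on MEAs received test chemical continuously from plating.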

In a further assay the test system is DIO2 (gene 1734). The experiment in a line: CCTE_GLTED_hDIO2: CCTE's human Deiodinase 2 (DIO2) Inhibition Assay, Great Lakes Toxicology and Ecology Division (GLTED) Lab (AID 2284050; active means hit-call score of the fitted dose curve at least 0.9, where 1 is the maximum). A digest of the protocol: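 Iodide released by human deiodinase 2 over 3 h with test chemical, measured spectrophotometrically via Sandell-Kolthoff cerium/arsenic reaction. Run n=3; inhibition referenced to DMSO.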

The subject of another assay is DIO3 (gene 1735). The experiment in a line: CCTE_GLTED_hDIO3: CCTE's human Deiodinase 3 (DIO3) Inhibition Assay, Great Lakes Toxicology and Ecology Division (GLTED) Lab (AID 2284055; active means hit-call score of the fitted dose curve at least 0.9, where 1 is the maximum;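 further: potency is for inhibition seen as loss of released iodide signal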). A digest of the protocol: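 Inhibition is read as reduced iodide release, measured spectrophotometrically by the Sandell-Kolthoff cerium/arsenic reaction. Adenovirus-expressed human DIO3 enzyme is exposed to chemical for 3 h, n=3 plates. Iodinated chemicals, nitrite, iron or thiocyanate may interfere.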

Assay [15] in a line: CCTE_Shafer_MEA_dev_AB: CCTE's Alamar Blue Assay for Cytotoxicity in the Neural Network Formation Assay, Shafer Lab (AID 2284083; active means hit-call score of the fitted dose curve at least 0.9, where 1 is the maximum;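 further: twelve days of exposure from plating with re-dosing on DIV 5 and 9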). A digest of the protocol:
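Fluorescent resazurin reduction serves as the viability read-out, with DMSO as negative control and baseline. Cells were primary rat cortical neurons grown on MEA plates and dosed from day 0 to day 12, treatment renewed on DIV 5 and 9.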
(In general: Resazurin is reduced to fluorescent resorufin, in cell work by metabolically active cells.)

A short description of assay [16]: CCTE_Mundy_HCI_hNP1_Pro_ResponderAvgInten: CCTE's Proliferation Assay in human neuroprogenitor cells, Mundy Lab (AID 2284224; active means hit-call score of the fitted dose curve at least 0.9, where 1 is the maximum;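 further: human neural progenitor cells hNP1 derived from WA09 embryonic stem cells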). A digest of the protocol: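 Proliferation read as average intensity of BrdU-positive cells, imaged at 26.25 h post-dosing: chemical exposure started after 40–44 h culture, BrdU during final 4 h, paraformaldehyde fixation. Positive-direction fit relative to DMSO.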

Assay [17] is described as follows: CCTE_Shafer_MEA_acute_AB: CCTE's Alamar Blue Assay for Cytotoxicity in the Neural Acute Assay, Shafer Lab (AID 2284069; active means hit-call score of the fitted dose curve at least 0.9, where 1 is the maximum;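 further: active compounds lower the viability signal compared with DMSO wells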). The essentials: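 Metabolic activity in chemically exposed rat cortical neurons (MEA cultures, day 13/15 post-plating) measured via CellTiter Blue resazurin reduction, 544/590 nm fluorescence; fitted relative to DMSO, with signal loss indicating reduced viability.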

Assay [18] can be described thus: CCTE_Shafer_MEA_acute_LDH: CCTE's Lactate Dehydrogenase Assay for Cytotoxicity in the Neural Acute Assay, Shafer Lab (AID 2284086; active means hit-call score of the fitted dose curve at least 0.9, where 1 is the maximum;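 further: active means LDH release rises above DMSO vehicle level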). A digest of the protocol: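 LDH released during 40 min compound exposure of primary rat cortical cultures, quantified by absorbance at 490 nm in collected medium. Fitting direction positive versus DMSO vehicle.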

Inconclusive results are not listed. Some structures have more than one record in an assay (separate samples or runs), and their calls can disagree. Activity calls are given as the source filed them. How the source made its calls, unless noted: active means hit-call score of the fitted dose curve at least 0.9, where 1 is the maximum; inactive means score below 0.9.

On to `OCC(F)(F)C(F)(F)C(F)(F)C(F)(F)C(F)(F)C(F)(F)CO`, for which the result in assay [1], in [2], in assay [3], in [4], in [5] and in assay [6] was inactive. Besides, the call in assay [7], in assay [8], in [9], in assay [10], in assay [11] and in assay [12] was inactive. For the same molecule, the result in assay [13] and in assay [14] was inactive.

In the case of `NC(O)(C(F)(F)F)C(F)(F)F`, the molecule was classed as inactive in [1], in assay [2], in [3], in assay [4], in assay [5] and in assay [6]. The result in assay [7], in assay [8], in [9], in assay [10], in assay [11] and in assay [12] was inactive. In addition, the result in assay [13] and in assay [14] was inactive. Moreover, in assay [7], the AC50 is 0.00434 µM (active).

Turning to `CCCCCCCC/C=C\CCCCCCCC(=O)OCC(O)CO` (stereo not given), the AC50 with DIO2 (gene 1734) was 38.5 µM (active); with DIO3 (gene 1735) it was 21.3 µM (active).

`NC(=O)C(F)(F)C(F)(F)C(F)(F)C(F)F`: the outcome in assay [2], in assay [3], in assay [4], in assay [5], in assay [6] and in [7] was inactive. For the same molecule, the outcome in assay [8], in [9], in assay [10], in [11], in [12] and in assay [13] was inactive. Moreover, the molecule was called inactive in assay [14].

On to `OCCCCC(F)(F)C(F)(F)C(F)(F)C(F)(F)F`, for which the molecule was classed as inactive in assay [1], in assay [2], in assay [3], in [4], in assay [5] and in [6]. The outcome in assay [7], in [8], in assay [9], in assay [10], in [11] and in [12] was inactive. Further, the outcome in [15], in [13], in assay [14] and in [16] was inactive.

With `CCN=C1C=CC(=C(c2ccc(N(CC)CC)cc2)c2ccc(N(CC)CC)cc2)c2ccccc21`, the AC50 is 42 µM (active) in the assay with DIO2 (gene 1734), 8.42 µM (active) with DIO3 (gene 1735) and 6.86 µM (active) in [17]. Besides, the call in [18] was inactive.

For `OCC(F)(F)C(F)(F)C(F)(F)CO`, the molecule was called inactive in assay [1], in assay [2], in [4], in [5], in assay [6] and in [7]. Also, the outcome in [8], in assay [9], in assay [10], in [11], in [12] and in assay [13] was inactive. For the same molecule, the molecule was classed as inactive in assay [14]. In addition, in assay [3], the AC50 was 15 µM (active).

As to `CCCCCCCCn1sc(Cl)c(Cl)c1=O`, the AC50 in the assay on DIO2 (gene 1734) is 26 µM (active); in the assay on DIO3 (gene 1735) it was 7.82 µM (active).

For the molecule `O=S(=O)(O)CCC(F)(F)C(F)(F)C(F)(F)C(F)(F)F`, the call in assay [1], in assay [2], in [3], in assay [4], in assay [5] and in assay [6] was inactive. In addition, the result in assay [7], in [8], in assay [9], in assay [10], in assay [11] and in [12] was inactive. For the same molecule, the molecule was classed as inactive in assay [13] and in [14].

Regarding `CCN(CCO)S(=O)(=O)C(F)(F)C(F)(F)C(F)(F)C(F)(F)C(F)(F)C(F)(F)C(F)(F)C(F)(F)F`, the molecule was called inactive in assay [1], in assay [2], in assay [3], in [4], in [5] and in assay [6]. For the same molecule, the molecule was called inactive in [7], in [8], in assay [9], in assay [10], in assay [11] and in assay [12]. Also, the molecule was called inactive in [15], in assay [13], in assay [14] and in assay [16]. Moreover, the concentration at half-maximal activity (AC50) in [12] was 10.1 µM (active).

In the case of `C=CC(=O)OCCC(F)(F)C(F)(F)C(F)(F)C(F)(F)F`, the molecule was called inactive in assay [1], in assay [2], in assay [3], in [4], in assay [5] and in assay [6]. Besides, the molecule was called inactive in [9] and in assay [13]. For the same molecule, the concentration at half-maximal activity (AC50) is 23.5 µM (active) in assay [7]; 31.5 µM (active) in the assay on DIO2 (gene 1734); 22.7 µM (active) in assay [8]; 15 µM (active) in assay [10]; 8.58 µM (active) in [11]; 51.8 µM (active) in the assay with DIO3 (gene 1735). Further, the concentration at half-maximal activity (AC50) in assay [12] is 15 µM (active); in assay [15], 21.8 µM (active); in assay [14] it was 15 µM (active).

`O=S(=O)(O)CCC(F)(F)C(F)(F)C(F)(F)C(F)(F)C(F)(F)C(F)(F)C(F)(F)C(F)(F)F`: the call in [2], in assay [3], in assay [4], in [5], in [6] and in assay [7] was inactive. The outcome in assay [8], in [9], in assay [10], in [11], in assay [13] and in assay [14] was inactive.

As a reminder, the AC50 is the concentration giving half of the maximal activity seen.
